Our source for the inhibition values is PubChem BioAssay.

The structures appear in SMILES notation. Values joined by “and” are separate entries in the source; they are usually repeats but may differ in a detail not shown here. Equal entries are not always repeated. Active and inactive are the calls of the source. Rule as the data show it: active = inhibition above about 80%; inactive = the rest.

By inhibition is commonly meant the relative decrease from the control value, in per cent.
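Also: cells exposed for 96 hours before readout.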

The first assay in a line: ICB984 medulloblastoma cell growth inhibition, synergistic combos for chromothripsis tumors, cisplatin or BGB combos (AID 1671451).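 Also: 0% = vehicle DMSO and 100% = killing by high DMSO.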 To be noted: ICB984 medulloblastoma cells, drug combinations, cisplatin combo, at 0.5 µM, stronger effect = higher value.
In the case of `O=c1[nH]cnc2c1ncn2C1CCC(CO)O1` (stereo not drawn), the inhibition was -0.57%.

In the case of `Nc1nc(Cl)nc2c1ncn2C1CC(O)C(CO)O1` (stereo not drawn), the inhibition was -35.7% and -23.4%.

Consider `Nc1ccn(C2CCC(CO)O2)c(=O)n1` (stereo not drawn), for which the inhibition was -24.3%.

The assay is the same for the next values; noted with them: ICB984 medulloblastoma cells, drug combinations, cisplatin combo, at 5 µM, stronger effect = higher value.
Turning to `O=c1[nH]cnc2c1ncn2C1CCC(CO)O1` (stereo not drawn), the inhibition is -45.9%.

Turning to `Nc1nc(Cl)nc2c1ncn2C1CC(O)C(CO)O1` (stereo not drawn), the inhibition is -35.2% and -39.5%.

Take `Nc1ccn(C2CCC(CO)O2)c(=O)n1` (stereo not drawn): the inhibition was 15.2%.

The assay is the same for the next values; noted with them: ICB984 medulloblastoma cells, drug combinations, measured here: 5 uM single agent, at 5 µM, stronger effect = higher value.
On to `O=c1[nH]cnc2c1ncn2C1CCC(CO)O1` (stereo not drawn), for which the inhibition was -17.3%.

Take `Nc1nc(Cl)nc2c1ncn2C1CC(O)C(CO)O1` (stereo not drawn): the inhibition was -14.9% and -11.7%.

As to `Nc1ccn(C2CCC(CO)O2)c(=O)n1` (stereo not drawn), the inhibition is -2.52%.

The next assay can be described thus: LFS_MB_1R medulloblastoma cell growth inhibition, synergistic combos for chromothripsis tumors, cisplatin or BGB combos (AID 1671452). The following applies: LFS_MB_1R medulloblastoma cells, at 0.5 µM, stronger effect = higher value.
Consider `O=c1[nH]cnc2c1ncn2C1CCC(CO)O1` (stereo not drawn), for which the inhibition is -24.1% (inactive).

Consider `Nc1nc(Cl)nc2c1ncn2C1CC(O)C(CO)O1` (stereo not drawn), for which the inhibition was -20.9% (inactive) and -13% (inactive).

As for `Nc1ccn(C2CCC(CO)O2)c(=O)n1` (stereo not drawn), the inhibition is -18.2% (inactive).

The same assay, now with this note: LFS_MB_1R medulloblastoma cells, measured here: combination with BGB IC40, at 0.05 µM, stronger effect = higher value.
With `O=c1[nH]cnc2c1ncn2C1CCC(CO)O1` (stereo not drawn), the inhibition was -1.26%.

For `Nc1nc(Cl)nc2c1ncn2C1CC(O)C(CO)O1` (stereo not drawn), the inhibition is -46.2% and -32.5%.

Consider `Nc1ccn(C2CCC(CO)O2)c(=O)n1` (stereo not drawn), for which the inhibition is -11.6%.

The same assay, now with this note: LFS_MB_1R medulloblastoma cells, measured here: combination with cisplatin, at 0.5 µM, stronger effect = higher value.
As for `O=c1[nH]cnc2c1ncn2C1CCC(CO)O1` (stereo not drawn), the inhibition was -27.1%.

As for `Nc1nc(Cl)nc2c1ncn2C1CC(O)C(CO)O1` (stereo not drawn), the inhibition was 26.2% and 30.5%.

Turning to `Nc1ccn(C2CCC(CO)O2)c(=O)n1` (stereo not drawn), the inhibition was -19.1%.

Staying with this assay, now noted: LFS_MB_1R medulloblastoma cells, measured here: combination with cisplatin, at 5 µM, stronger effect = higher value.
Consider `O=c1[nH]cnc2c1ncn2C1CCC(CO)O1` (stereo not drawn), for which the inhibition was -51.2%.

Regarding `Nc1nc(Cl)nc2c1ncn2C1CC(O)C(CO)O1` (stereo not drawn), the inhibition was 52% and 76.7%.

For `Nc1ccn(C2CCC(CO)O2)c(=O)n1` (stereo not drawn), the inhibition was -44%.

A further assay can be described thus: HTB85 osteosarcoma cell growth inhibition, synergistic combos for chromothripsis tumors, BGB or cisplatin IC20 combos (AID 1671453).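 Also: 0% = vehicle DMSO and 100% = high DMSO killing control.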 To be noted: HTB85 osteosarcoma cells, drug combinations, at 0.5 µM, stronger effect = higher value.
As for `O=c1[nH]cnc2c1ncn2C1CCC(CO)O1` (stereo not drawn), the inhibition was 0.13% (inactive).

For the compound `Nc1nc(Cl)nc2c1ncn2C1CC(O)C(CO)O1` (stereo not drawn), the inhibition is 22.5% (inactive) and 18.5% (inactive).

As for `Nc1ccn(C2CCC(CO)O2)c(=O)n1` (stereo not drawn), the inhibition is -28.2% (inactive).

Still in this assay, the particulars now being: HTB85 osteosarcoma cells, drug combinations, measured here: with BGB IC20, at 0.5 µM, stronger effect = higher value.
`O=c1[nH]cnc2c1ncn2C1CCC(CO)O1` (stereo not drawn): the inhibition is -29.8%.

As to `Nc1nc(Cl)nc2c1ncn2C1CC(O)C(CO)O1` (stereo not drawn), the inhibition is 21.3% and 13.2%.

Turning to `Nc1ccn(C2CCC(CO)O2)c(=O)n1` (stereo not drawn), the inhibition was -29.8%.

Staying with this assay, now noted: HTB85 osteosarcoma cells, drug combinations, measured here: with BGB IC20, at 5 µM, stronger effect = higher value.
Regarding `O=c1[nH]cnc2c1ncn2C1CCC(CO)O1` (stereo not drawn), the inhibition was -39.1%.

As for `Nc1nc(Cl)nc2c1ncn2C1CC(O)C(CO)O1` (stereo not drawn), the inhibition was 92.2% and 94.6%.

In the case of `Nc1ccn(C2CCC(CO)O2)c(=O)n1` (stereo not drawn), the inhibition is -10%.

Still in this assay, the particulars now being: HTB85 osteosarcoma cells, drug combinations, measured here: with cisplatin IC20, at 0.5 µM, stronger effect = higher value.
For `O=c1[nH]cnc2c1ncn2C1CCC(CO)O1` (stereo not drawn), the inhibition was 5.05%.

`Nc1nc(Cl)nc2c1ncn2C1CC(O)C(CO)O1` (stereo not drawn): the inhibition is 10.1% and 11.2%.

Consider `Nc1ccn(C2CCC(CO)O2)c(=O)n1` (stereo not drawn), for which the inhibition was -43.4%.
